For 62 molecules, activation results are on record in PubChem BioAssay AID449 (The Scripps Research Institute Molecular Screening Center, 2006).

The campaign covered roughly 56,000 compounds. About 320 (0.57%) were called active. The sample holds actives, similar compounds and a random draw of the others, so the mix is not that of the screen.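 The calls were made as follows: active = activation above a cutoff set at the mean activation of all tested compounds plus 3 SD (cut at about 54% in these data); inactive = the rest, inconclusive results apart.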

The target in the test is Sphingosine 1-phosphate receptor 1 (Homo sapiens) (UniProt P21453). Description: activation or potentiation of human S1P1 signaling – cell-based, primary and confirmation screens, CRE-bla reporter, primary screen (AID 449).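 Also: forskolin at 4 µM as EC80 and the EC20 agonist is SEW2871; 100% = SEW2871 at its EC100 plus forskolin at EC80.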 The settings on record: S1P1 CRE-bla cells, forskolin, beta-lactamase FRET, potentiator mode, at 9.5 µM, stronger effect = higher value, 100% = saturating reference agonist, 0% = basal, S1P1 agonist co-added at EC20, 2 nM.
Sphingosine 1-phosphate receptor 1 (Homo sapiens), sequence (P21453 whole entry, looked up): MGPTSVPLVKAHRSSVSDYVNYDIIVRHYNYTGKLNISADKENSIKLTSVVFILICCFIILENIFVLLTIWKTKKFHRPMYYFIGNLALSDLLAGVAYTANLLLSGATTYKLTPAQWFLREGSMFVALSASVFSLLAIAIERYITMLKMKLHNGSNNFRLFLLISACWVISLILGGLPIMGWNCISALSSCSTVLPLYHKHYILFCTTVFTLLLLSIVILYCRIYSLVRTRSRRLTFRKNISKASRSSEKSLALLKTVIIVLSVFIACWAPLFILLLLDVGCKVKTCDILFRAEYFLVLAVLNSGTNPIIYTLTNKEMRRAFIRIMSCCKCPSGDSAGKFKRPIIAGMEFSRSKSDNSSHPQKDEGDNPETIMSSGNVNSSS

Setting [1] is: measured here: confirmation screen, triplicate average.

In the case of `Cn1c(=NC(=O)C2CC2)sc2cc(F)cc(F)c21`, the activation was 0.7% (inactive).
For the molecule `CN1C(=O)CC(N2CCN(c3ccccn3)CC2)C1=O` (stereo unspecified), the activation is -14.2% (inactive).
`CCOc1cc(/C=N/n2cnnc2)c(Br)cc1O`: the activation is -9.1% (inactive).
The same measure, in the same setting: next, `Cc1cc(C(=O)N2CCN(c3ccccn3)CC2)c(C)o1`: -7.8% (inactive); `CC(=O)N1CCN(c2cccc(C)c2C)CC1`: -9.6% (inactive).
`COC(=O)c1ccc2c(=O)n(CC3CCCO3)c(=S)[nH]c2c1` (stereo unspecified): the activation is -12.1% (inactive).
For `COc1ccccc1N1CCN(Cc2nnnn2CCc2ccccc2)CC1`, the activation is -1.7% (inactive).
In the case of `CCC1(C)N(O)C(C)(C)C(c2ccc(OC)cc2)=[N+]1[O-]` (stereo unspecified), the activation is -9.9% (inactive).
`COc1ccc(-c2c(C)nn3c(N4CCC(C(=O)N5CCCCC5)CC4)cc(C)nc23)cc1OC`: the activation was -7.7% (inactive).
Still for that read-out and setting: the same measure for `Cc1noc(C)c1C(=O)OCC(=O)/C=C1\N(C)c2ccccc2C1(C)C`: -18.5% (inactive); for `CCn1c(=O)cc(O)c2ccccc21`: -26.6% (inactive); for `CN1CCN(c2ccc(NC(=O)COc3ccc(Cl)cc3Cl)cc2)CC1`: -9.3% (inactive).
For the molecule `Cc1ccc(CCn2c3c(c4ccccc42)CN(C)CC3)cn1`, the activation is 6.4% (inactive).
Turning to `Cc1cc(C)c(S(=O)(=O)NCCCN2CCOCC2)cc1Br`, the activation was 3.7% (inactive).
On to `COc1cc(OC)cc(C(=O)Nc2ncc3c(n2)CC(C)(C)CC3=O)c1`, for which the activation was -4.2% (inactive).
Same read-out and setting: next, `CCCOc1ccc(-c2nc(N)n[nH]2)cc1`: 5.2% (inactive); `COc1ccccc1-n1c(CNC(=O)c2ccccc2)nnc1SCC(=O)Nc1nnc(C)s1`: -0.9% (inactive); `CCOCC(=O)NCc1ccc2c(c1)cc(C)n2C`: -18% (inactive).
`Cc1ccc(C2c3c(oc4ccc(C)cc4c3=O)C(=O)N2CCCN2CCOCC2)cc1` (stereo unspecified): the activation is 3.6% (inactive).
Regarding `CCSC1(SCC)N=C(N)C2(C#N)C(c3ccccc3)NC(C)=CC12C#N` (stereo unspecified), the activation was 2.3% (inactive).
As to `C=CCOc1nc2c(c(=O)n(C)c(=O)n2C)n1Cc1ccc(Cl)cc1Cl`, the activation was 2.7% (inactive).
`Cc1noc(/C=C/N(C)C)c1S(=O)(=O)N1CCCC(C(=O)NCc2ccco2)C1` (stereo unspecified): the activation is -32.7% (inactive).
For the molecule `COc1cccc(C2/C(=C(/O)c3ccc(F)cc3)C(=O)C(=O)N2CCN(C)C)c1` (stereo unspecified), the activation is -5.8% (inactive).
Regarding `N/C(=N\c1nc2ccccc2o1)NC(=O)C(Cc1ccccc1)N1C(=O)c2ccccc2C1=O` (stereo unspecified), the activation is -12% (inactive).
With `COC(=O)C(C)n1cnc2c(nnn2-c2cccc(Cl)c2)c1=O` (stereo unspecified), the activation is -14.1% (inactive).
As to `c1nnc2c3c4c(sc3ncn12)CCC4`, the activation was -8.2% (inactive).
The same measure, in the same setting: next, `CC(C)OC(=O)c1sc2nc3c(cc2c1N)C(=O)CCC3`: -1.6% (inactive); `O=C(COc1ccc(Cl)cc1)Nc1ccccc1CO`: 0% (inactive).
On to `CCc1ccc(N(CC)c2ncnc3nc[nH]c23)cc1`, for which the activation is 56.5% (active). Further, the activation under setting [1] is 57.4%.
Turning to `C=CCSc1nnc(Cn2c(=O)sc3ccccc32)n1C`, the activation was -13.4% (inactive).
On the same count and under the same terms, the same measure for `O=c1c2[nH]c3ccc(Cl)cc3c2ncn1Cc1ccccn1`: -22.3% (inactive).
For the molecule `Cc1ccc(S(=O)(=O)C2(S(=O)(=O)c3ccc(C)cc3)CCCC2)cc1`, the activation is -19.8% (inactive).
`O=C(c1cccs1)N1CCN(Cc2ccc3c(c2)OCO3)CC1`: the activation was 1.7% (inactive).
Turning to `CC(NC(=O)c1ccc(Cl)cc1)C(=O)N1CCCCC1` (stereo unspecified), the activation was -2% (inactive).
As to `CN(CCCC(=O)Nc1nccs1)S(=O)(=O)c1ccc(Cl)cc1`, the activation was 20.6% (inactive).
On to `N#Cc1c2c(c(-c3ccccc3)[nH]c1=O)CCCC2`, for which the activation is -28.7% (inactive).
With `COc1ccc(OC)c2c1sc(=NC(=O)CN1C(=O)CCC1=O)n2C`, the activation was -15.9% (inactive).
Take `Cc1c(C(=O)NCC2CCCO2)sc2nc(-c3ccccc3)cn12` (stereo unspecified): the activation was -17.8% (inactive).
For the molecule `CCSC(C)CC1C/C(=N/O)c2c(C)noc2C1` (stereo unspecified), the activation was -5.8% (inactive).
Consider `COC(=O)c1cc(C(=O)CSc2nc(C)cc(C)n2)ccc1O`, for which the activation is -13.3% (inactive).
As for `CCCCCCn1c(SCC(=O)c2ccccc2)nc2c1c(=O)[nH]c(=O)n2C`, the activation is -26.5% (inactive).
The same measure, in the same setting: the same measure for `COc1ccc(CCNC(=O)CCn2c(=O)oc3ccccc32)cc1OC`: -30% (inactive); for `COc1ncnc2sc3c(c12)CCCC3`: -21.1% (inactive).
`O=C(NCc1ccc(Cl)c(Cl)c1)c1cccnc1`: the activation is 10.2% (inactive).
Consider `O=C(CSCc1cccs1)N1CCCC1`, for which the activation was -22.9% (inactive).
Regarding `CSc1nnc(CNC(=O)c2ccccc2)n1-c1ccc(F)cc1`, the activation was -11.1% (inactive).
For the molecule `Cn1c(=O)[nH]c(=O)c2c1nc(CN1CCN(c3ccccc3F)CC1)n2CCc1ccccc1`, the activation is -6.4% (inactive).
With `O=C(Nc1c(-c2ccccc2)nc2c(Br)cc(Br)cn12)c1ccco1`, the activation was 17.7% (inactive).
Same read-out and setting: the same measure for `CC(C)Oc1ccc(C(=O)Nc2cc(=O)n(C)c(=O)n2C)cc1`: -4.5% (inactive); for `COCCOC(=O)C1=C(C)N=c2s/c(=C\c3cccs3)c(=O)n2C1c1cccs1` (stereo unspecified): 2.2% (inactive).
Regarding `CCOc1ncccc1C(=O)OCc1cn2cc(Cl)ccc2n1`, the activation was -55.2% (inactive).
Regarding `COCCn1nnnc1C(c1ccccc1Cl)N1CCN(c2ccccc2OC)CC1` (stereo unspecified), the activation was -15.5% (inactive).
As to `COc1ccc(C(=O)Nc2cccnc2)cc1C(=O)Nc1cccnc1`, the activation is 5.6% (inactive).
The same measure, in the same setting: the same measure for `Cc1cc(C)nc(NC(=O)Nc2ccccc2C(F)(F)F)n1`: -24.3% (inactive).
As to `O=C(Nc1ccccc1C(F)(F)F)c1cc(-c2ccc(O)cc2)on1`, the activation was 89% (active). Further, the activation under setting [1] came out at 96.3%.
Regarding `O=S(=O)(Nc1ccc2nc(-c3ccco3)[nH]c2c1)c1ccccc1`, the activation was 5.9% (inactive).
For `COc1cc(-c2noc(C3CCCN(S(=O)(=O)c4cccc(Cl)c4)C3)n2)cc(OC)c1OC` (stereo unspecified), the activation is 91.7% (active). Further, under setting [1], the activation came out at 85.9%.
Consider `O=C(CCN1C(=O)COc2ccccc21)NCCCN1CCN(c2ccc(F)cc2)CC1`, for which the activation is -29.7% (inactive).
Take `O=C(c1cccc(C(=O)N2CCN(c3ccc(F)cc3)CC2)c1)N1CCN(c2ccc(F)cc2)CC1`: the activation was 46% (inactive).
Still for that read-out and setting: the same measure for `CCN(Cc1cc2cc(C)ccc2[nH]c1=O)S(=O)(=O)c1ccccc1`: 26.9% (inactive); for `COc1ccc(C(=O)Nc2nncs2)c(OC)c1`: -24% (inactive).
On to `COc1ccc(-c2noc(-c3cccc(OC)c3OC)n2)cc1OC`, for which the activation was 84.3% (active). The activation under setting [1] stood at 77.6%.
